# From PubChem BioAssay (EPA / NIEHS)
# Results filed as inconclusive are left out. Calls of active or inactive are those of the source. The calls were made as follows: active = hit-call score of the fitted dose curve at least 0.9, where 1 is the maximum; inconclusive = response in the unintended direction; inactive = score below 0.9.
# Key:
# [1] = system: zebrafish Estrogen Receptor (ESR2B), gene 317733; assay: ATG_zfER2b_XSP1: Attagene TRANS-FACTORIAL Multi-Species (XSP1) HepG2 Assay for zebrafish Estrogen Receptor (ESR2B) (AID 2283773)
# Summary of the method: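 Multiplexed TRANS format in transfected HepG2 liver cells, chimeric NR-Gal4 from zebrafish ESR2B. 24 h dosing; medium contains 3 nM 6-alpha-fluorotestosterone. mRNA induction by RT-PCR/CE, positive direction vs DMSO.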
# [2] = system: frog Estrogen Receptor (ESR2), gene 100174814; assay: ATG_frER2_XSP1: Attagene TRANS-FACTORIAL Multi-Species (XSP1) HepG2 Assay for frog Estrogen Receptor (ESR2) (AID 2283774)
# Summary of the method: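 HepG2, transient MRTU transfection (GAL4-UAS reporters, exogenous NR-Gal4 chimeras); 24 h compound exposure; 3 nM 6α-fluorotestosterone co-added; total RNA → RT-PCR → 6-FAM primer extension → HpaI → CE. Positive direction vs DMSO.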
# [3] = ACEA_AR_agonist_AUC_viability: ACEA Biosciences xCELLigence Real-Time Cell Analysis on Androgen Receptor Agonism for Viability (AID 2283775);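 as to AC50: viability read 80 hours after compound addition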
# Summary of the method: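 22Rv1 cells; impedance growth kinetics; 8-pt 1:4 dilutions from 100 uM top final, ≤0.5% DMSO; n = 2; 80 h read; AUC viability, loss-of-signal vs DMSO.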
# [4] = ACEA_AR_antagonist_AUC_viability: ACEA Biosciences xCELLigence Real-Time Cell Analysis on Androgen Receptor Antagonism for Viability (AID 2283776);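 also: area under impedance growth curve at 80 h after dosing as viability; hits lower the growth signal relative to DMSO meaning cytotoxicity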
# Summary of the method: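 22Rv1 human prostate cancer cells were seeded on electrode plates, monitored overnight, then exposed to eight 1:4 dilutions from 100 uM final. Impedance-based growth kinetics at 80 h gave an AUC viability endpoint normalized to DMSO.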
# [5] = system: frog Estrogen Receptor (ESR1), gene 398734; assay: ATG_frER1_XSP1: Attagene TRANS-FACTORIAL Multi-Species (XSP1) HepG2 Assay for frog Estrogen Receptor (ESR1) (AID 2283777)
# Summary of the method: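 Transient MRTU transfection, HepG2 (human liver); 24 h dosing, 3 nM 6α-fluorotestosterone co-added; RNA → RT-PCR → 6-FAM labeling → CE; upward activity vs DMSO.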
# [6] = system: zebrafish Estrogen Receptor (ESR2A), gene 317734; assay: ATG_zfER2a_XSP1: Attagene TRANS-FACTORIAL Multi-Species (XSP1) HepG2 Assay for zebrafish Estrogen Receptor (ESR2A) (AID 2283778)
# Summary of the method: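 Transient transfection of HepG2 (human liver) with MRTU constructs; chemical dosing for 24 h; medium contained 3 nM 6-alpha-fluorotestosterone to partly stimulate AR. RT-PCR/CE fluorescence of reporter transcripts; positive direction vs DMSO.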
# [7] = biological target: chicken Estrogen Receptor (ESR1), ESR1 (gene 396099) (UniProt P06212); assay: ATG_chERa_XSP1: Attagene TRANS-FACTORIAL Multi-Species (XSP1) HepG2 Assay for chicken Estrogen Receptor (ESR1) (AID 2283779)
# Chain of chicken Estrogen Receptor (ESR1), ESR1 (gene 396099) (P06212 whole entry, looked up, the tested form may be a part): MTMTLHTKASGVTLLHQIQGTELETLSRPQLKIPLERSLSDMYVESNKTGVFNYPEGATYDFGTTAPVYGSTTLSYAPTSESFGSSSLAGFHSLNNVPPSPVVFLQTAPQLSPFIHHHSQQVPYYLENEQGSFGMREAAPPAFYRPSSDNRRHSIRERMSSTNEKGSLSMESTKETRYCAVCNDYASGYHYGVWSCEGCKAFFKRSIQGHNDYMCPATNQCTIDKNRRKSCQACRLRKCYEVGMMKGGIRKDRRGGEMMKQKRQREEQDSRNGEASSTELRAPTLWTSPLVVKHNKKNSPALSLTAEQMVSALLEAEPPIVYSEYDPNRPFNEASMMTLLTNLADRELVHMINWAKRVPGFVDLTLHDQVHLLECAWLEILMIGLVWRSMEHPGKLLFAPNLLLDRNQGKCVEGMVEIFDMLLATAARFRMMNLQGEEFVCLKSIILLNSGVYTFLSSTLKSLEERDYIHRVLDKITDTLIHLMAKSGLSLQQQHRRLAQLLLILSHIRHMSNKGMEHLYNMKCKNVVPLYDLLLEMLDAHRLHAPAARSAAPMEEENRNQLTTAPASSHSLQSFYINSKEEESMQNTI
# Summary of the method: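 Read-out: fluorescent reporter mRNA fragments resolved by capillary electrophoresis after RT-PCR and HpaI digestion. Transfected HepG2 cells carried chimeric NR-Gal4 constructs, were dosed 24 h with 3 nM 6-alpha-fluorotestosterone added, and activity was fitted upward relative to DMSO.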
# [8] = system: turtle Estrogen Receptor (ESR1), gene 101933533; assay: ATG_trERa_XSP1: Attagene TRANS-FACTORIAL Multi-Species (XSP1) HepG2 Assay for turtle Estrogen Receptor (ESR1) (AID 2283781)
# Summary of the method: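 Transfect HepG2 with reporter units → dose chemical 24 h (medium has 3 nM 6-alpha-fluorotestosterone) → isolate RNA, RT-PCR → FAM primer extension, HpaI digest → capillary electrophoresis; gain of signal vs DMSO.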
# [9] = ACEA_ER_AUC_viability: ACEA Biosciences xCELLigence Real-Time Cell Analysis on Estrogen Receptor Agonism for Viability (AID 2283782);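 also: hit means loss of impedance signal meaning reduced cell growth or viability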
# Summary of the method: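 Read-out: real-time electrical impedance (RT-CES) area under curve, loss of signal taken as reduced viability, normalized to DMSO baseline. T-47D cells, charcoal-stripped serum medium, compounds up to 100 uM final, continuous exposure, 80 h.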
# AR (gene 367) = AR (gene 367) (UniProt P10275); assay: ACEA_AR_agonist_80hr: ACEA Biosciences xCELLigence Real-Time Cell Analysis on Androgen Receptor Agonism for Proliferation (AID 2283783);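 also: hits increase impedance growth signal above DMSO baseline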
# Chain of AR (gene 367) (P10275 whole entry, looked up): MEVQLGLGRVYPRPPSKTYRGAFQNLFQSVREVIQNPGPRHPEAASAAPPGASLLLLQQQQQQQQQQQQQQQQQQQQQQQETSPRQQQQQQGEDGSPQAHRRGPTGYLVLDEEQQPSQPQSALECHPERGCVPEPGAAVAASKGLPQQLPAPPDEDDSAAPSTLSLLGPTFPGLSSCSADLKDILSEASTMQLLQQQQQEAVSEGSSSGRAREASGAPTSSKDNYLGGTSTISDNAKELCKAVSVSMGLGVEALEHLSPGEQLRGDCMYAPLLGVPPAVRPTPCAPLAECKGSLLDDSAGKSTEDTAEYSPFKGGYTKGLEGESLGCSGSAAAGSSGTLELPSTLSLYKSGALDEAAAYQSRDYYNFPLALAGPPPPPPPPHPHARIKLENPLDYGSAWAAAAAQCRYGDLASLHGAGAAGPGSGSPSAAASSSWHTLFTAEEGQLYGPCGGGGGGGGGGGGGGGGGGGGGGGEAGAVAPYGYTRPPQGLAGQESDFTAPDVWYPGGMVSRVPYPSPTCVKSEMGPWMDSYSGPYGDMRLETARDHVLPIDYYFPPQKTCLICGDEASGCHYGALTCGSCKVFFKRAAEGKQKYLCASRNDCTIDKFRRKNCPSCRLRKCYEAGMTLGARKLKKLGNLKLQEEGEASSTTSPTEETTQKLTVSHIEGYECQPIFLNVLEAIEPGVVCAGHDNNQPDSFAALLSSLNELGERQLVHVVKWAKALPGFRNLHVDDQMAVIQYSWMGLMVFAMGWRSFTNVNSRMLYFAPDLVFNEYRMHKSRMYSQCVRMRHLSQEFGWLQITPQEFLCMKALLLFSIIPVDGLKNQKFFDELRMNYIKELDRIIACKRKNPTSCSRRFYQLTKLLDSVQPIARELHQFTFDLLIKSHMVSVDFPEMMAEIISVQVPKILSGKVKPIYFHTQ
# Summary of the method: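 Impedance (RT-CES) growth signal at 80 h post-dose; 22Rv1 cells, 8-pt 1:4 series, top 100 uM final, DMSO ≤0.5%; duplicate plates; gain-of-signal fit relative to DMSO baseline.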
structure (smiles),measurement,setting,value
C=CC1(C)OC(=O)N(c2cc(Cl)cc(Cl)c2)C1=O (stereo unspecified),AC50,[1],168 µM (active)
same,outcome,[2],inactive
same,AC50,[3],38.5 µM (active)
same,AC50,[4],83.7 µM (active)
same,outcome,[5],inactive
same,outcome,[6],inactive
same,AC50,[7],59.9 µM (active)
same,AC50,[8],100 µM (active)
same,outcome,[9],inactive
O=C(Nc1ccccc1)Nc1ccnc(Cl)c1,AC50,[3],39.1 µM (active)
same,AC50,[4],30.8 µM (active)
same,AC50,[9],81.3 µM (active)
CC1COC(Cn2cncn2)(c2ccc(Oc3ccc(Cl)cc3)cc2Cl)O1 (stereo unspecified),AC50,[3],44.8 µM (active)
same,AC50,[4],30.3 µM (active)
same,AC50,[9],83.2 µM (active)
CCNc1nc(Cl)nc(NCC)n1,outcome,[3],inactive
same,outcome,[4],inactive
COC(=O)c1ccccc1C(=O)OC,outcome,[4],inactive
same,outcome,[9],inactive
CS/C(C)=N/OC(=O)N(C)SN(C)C(=O)O/N=C(\C)SC,AC50,[3],79.6 µM (active)
same,AC50,[4],77.9 µM (active)
same,AC50,[9],24.8 µM (active)
same,outcome,AR (gene 367),inactive
N#Cc1nn(-c2c(Cl)cc(C(F)(F)F)cc2Cl)c(N)c1S(=O)C(F)(F)F (stereo unspecified),AC50,[3],40.6 µM (active)
same,AC50,[4],31.2 µM (active)
same,AC50,[9],83.3 µM (active)
CN(C)C(=S)SSC(=S)N(C)C,AC50,[3],20 µM (active)
same,AC50,[4],22.6 µM (active)
same,AC50,[9],91 µM (active)
same,outcome,AR (gene 367),inactive
C=CCC1=C(C)[C@@H](OC(=O)[C@@H]2[C@@H](C=C(C)C)C2(C)C)CC1=O,AC50,[3],66.9 µM (active)
same,AC50,[4],61.3 µM (active)
same,AC50,[9],89.8 µM (active)
CNC(=S)S,outcome,[3],inactive
same,outcome,[4],inactive
same,outcome,[9],inactive
COc1cnc(OC)n2nc(NS(=O)(=O)c3c(OCC(F)F)cccc3C(F)(F)F)nc12,outcome,[3],inactive
same,outcome,[4],inactive
Fc1ccc(Oc2ccnc3cc(Cl)cc(Cl)c23)cc1,AC50,[3],76.3 µM (active)
same,AC50,[4],60 µM (active)
same,AC50,[9],80.2 µM (active)
